Common to all, as to details: mRNA level, 48 h; actives raise or lower the signal
Read-out in assay [1]: Cyclin D1 (CCND1), CCND1 (gene 595)
Nature of the assay: LTEA_HepaRG_CCND1: Life Technologies and Expression Analysis (LTEA) Assay for Cyclin D1 (CCND1) using HepaRG (AID 2283451). The method in brief: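 Differentiated human HepaRG cells in serum-free induction medium were exposed 48 h to eight half-log concentrations up to 100 uM in 0.5% DMSO; mRNA quantified by TaqMan qRT-PCR, normalized to ACTB, GAPDH, POLR2A, fitted bidirectionally versus DMSO.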

Read-out in assay [2]: catalase (CAT), CAT (gene 847)
Briefly: LTEA_HepaRG_CAT: Life Technologies and Expression Analysis (LTEA) Assay for catalase (CAT) using HepaRG (AID 2283452). The method in brief: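 HepaRG cells in serum-free induction medium, 0.5% DMSO vehicle, exposed 48 h in duplicate over 8 half-log concentrations from 100 uM. CAT mRNA measured by qRT-PCR, normalized to ACTB, GAPDH, POLR2A; bidirectional fit versus DMSO.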

Read-out in assay [3]: flavin-containing dimethylaniline monooxygenases 3 (FMO3), FMO3 (gene 2328)
Briefly: LTEA_HepaRG_FMO3: Life Technologies and Expression Analysis (LTEA) Assay for flavin-containing dimethylaniline monooxygenases 3 (FMO3) using HepaRG (AID 2283453). The method in brief: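 HepaRG, 48 h exposure, 8-pt half-log series from 100 uM, 0.5% DMSO vehicle, duplicates; FMO3 transcript by Fluidigm TaqMan qRT-PCR, housekeeping-normalized; gain/loss fit vs DMSO.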

Read-out in assay [4]: Cytochrome P450 (CYP1A1), CYP1A1 (gene 1543)
Briefly: LTEA_HepaRG_CYP1A1: Life Technologies and Expression Analysis (LTEA) Assay for Cytochrome P450 (CYP1A1) using HepaRG (AID 2283454). The method in brief: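 Differentiated HepaRG cells in serum-free induction medium were exposed in duplicate for 48 h to eight half-log concentrations up to 100 uM in 0.5% DMSO. CYP1A1 mRNA was quantified by TaqMan qRT-PCR, normalized to ACTB, GAPDH and POLR2A.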

Read-out in assay [5]: CFLAR gene, CFLAR (gene 8837)
Briefly: LTEA_HepaRG_CFLAR: Life Technologies and Expression Analysis (LTEA) Assay for CFLAR gene using HepaRG (AID 2283455). The method in brief:
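Differentiated HepaRG cells in serum-free induction medium were exposed 48 h in duplicate to eight half-log concentrations up to 100 uM in 0.5% DMSO; mRNA measured by TaqMan qRT-PCR, normalized to ACTB, GAPDH, POLR2A; bidirectional fitting versus DMSO.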

Read-out in assay [6]: Forkhead box O1 (FOXO1), FOXO1 (gene 2308)
Briefly: LTEA_HepaRG_FOXO1: Life Technologies and Expression Analysis (LTEA) Assay for Forkhead box O1 (FOXO1) using HepaRG (AID 2283456). The procedure, abridged: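 Differentiated HepaRG cells, in serum-free induction medium with 0.5% DMSO, exposed 48 h in duplicate to 8-point half-log series from 100 uM. FOXO1 mRNA measured by TaqMan qRT-PCR, normalized to ACTB, GAPDH, POLR2A; bidirectional fit versus DMSO.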

Read-out in assay [7]: growth arrest and DNA damage 45 (GADD45A), GADD45A (gene 1647)
Nature of the assay: LTEA_HepaRG_GADD45A: Life Technologies and Expression Analysis (LTEA) Assay for growth arrest and DNA damage 45 (GADD45A) using HepaRG (AID 2283458). The procedure, abridged:
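Human HepaRG liver cells are treated in duplicate for 48 h with chemicals in 0.5% DMSO, highest concentration 100 uM. Expression is read by qRT-PCR and analyzed in both directions against vehicle.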

Read-out in assay [8]: Forkhead box O3 (FOXO3), FOXO3 (gene 2309)
Briefly: LTEA_HepaRG_FOXO3: Life Technologies and Expression Analysis (LTEA) Assay for Forkhead box O3 (FOXO3) using HepaRG (AID 2283459). The method in brief:
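Differentiated human HepaRG cells, 48 h post-plating, exposed in duplicate for 48 h in serum-free induction medium; 8-point half-log series from 100 uM in 0.5% DMSO. FOXO3 mRNA by TaqMan qRT-PCR, normalized to ACTB/GAPDH/POLR2A; bidirectional fit versus DMSO.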

Read-out in assay [9]: ABC Transporter (ABCB1), ABCB1 (gene 5243)
Nature of the assay: LTEA_HepaRG_ABCB1: Life Technologies and Expression Analysis (LTEA) Assay for ABC Transporter (ABCB1) using HepaRG (AID 2283460). The procedure, abridged: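 HepaRG cells exposed in duplicate for 48 h in serum-free induction medium to eight half-log concentrations up to 100 uM in 0.5% DMSO. ABCB1 mRNA quantified by qRT-PCR, normalised to ACTB, GAPDH and POLR2A; fitted bidirectionally versus DMSO.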

Read-out in assay [10]: growth arrest and DNA damage 45 (GADD45B), GADD45B (gene 4616)
Nature of the assay: LTEA_HepaRG_GADD45B: Life Technologies and Expression Analysis (LTEA) Assay for growth arrest and DNA damage 45 (GADD45B) using HepaRG (AID 2283461). The procedure, abridged: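 Differentiated HepaRG cells, plated 48 h then switched to serum-free induction medium, were exposed 48 h in duplicate to eight half-log concentrations from 100 uM in 0.5% DMSO; mRNA quantified by qRT-PCR, normalized to ACTB/GAPDH/POLR2A, bidirectional fit versus DMSO.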

Read-out in assay [11]: ABC Transporter (ABCB11), ABCB11 (gene 8647)
Nature of the assay: LTEA_HepaRG_ABCB11: Life Technologies and Expression Analysis (LTEA) Assay for ABC Transporter (ABCB11) using HepaRG (AID 2283463). The procedure, abridged:
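Differentiated human HepaRG cells in serum-free induction medium, dosed in duplicate for 48 h. Eight-point half-log series from 100 uM in 0.5% DMSO; ABCB11 mRNA by qRT-PCR, normalized to ACTB, GAPDH, POLR2A, fitted bidirectionally versus DMSO.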

Read-out in assay [12]: ABC Transporter (ABCC2), ABCC2 (gene 1244)
Nature of the assay: LTEA_HepaRG_ABCC2: Life Technologies and Expression Analysis (LTEA) Assay for ABC Transporter (ABCC2) using HepaRG (AID 2283464). The procedure, abridged:
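HepaRG cells were plated 48 h, switched to serum-free induction medium, then exposed in duplicate for 48 h to 8 concentrations (top 100 uM, half-log steps, 0.5% DMSO). ABCC2 mRNA was measured by qRT-PCR normalized to ACTB/GAPDH/POLR2A; bidirectional fitting versus DMSO.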

Read-out in assay [13]: Broad substrate specificity ATP-binding cassette transporter ABCG2 (Homo sapiens) (UniProt Q9UNQ0)
Briefly: LTEA_HepaRG_ABCG2: Life Technologies and Expression Analysis (LTEA) Assay for ABC Transporter (ABCG2) using HepaRG (AID 2283465). The method in brief: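 Differentiated HepaRG cells were exposed for 48 h in serum-free induction medium to 8 half-log concentrations, top 100 uM, in 0.5% DMSO. ABCG2 mRNA was measured by qRT-PCR, normalized to ACTB, GAPDH and POLR2A, with bidirectional fitting versus DMSO.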

Read-out in assay [14]: ATP-citrate lyase (ACLY), ACLY (gene 47)
Nature of the assay: LTEA_HepaRG_ACLY: Life Technologies and Expression Analysis (LTEA) Assay for ATP-citrate lyase (ACLY) using HepaRG (AID 2283466). The procedure, abridged:
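Differentiated HepaRG cells exposed 48 h in serum-free induction medium to eight half-log concentrations up to 100 uM in 0.5% DMSO, duplicates. Transcript measured by Fluidigm TaqMan qRT-PCR, normalized to ACTB, GAPDH, POLR2A; bidirectional fit versus DMSO.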

Read-out in assay [15]: Peroxisomal acyl-coenzyme A oxidase 1 (ACOX1) gene, ACOX1 (gene 51)
Briefly: LTEA_HepaRG_ACOX1: Life Technologies and Expression Analysis (LTEA) Assay for Peroxisomal acyl-coenzyme A oxidase 1 (ACOX1) gene using HepaRG (AID 2283467). The method in brief:
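HepaRG cells, plated 48 h then switched to serum-free induction medium, were exposed in duplicate for 48 h to 8-point half-log concentrations up to 100 uM in 0.5% DMSO. ACOX1 mRNA was measured by qRT-PCR, normalized to ACTB/GAPDH/POLR2A, and fitted bidirectionally versus DMSO.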

Read-out in assay [16]: Bcl-2 (BAD) gene, BAD (gene 572)
Nature of the assay: LTEA_HepaRG_BAD: Life Technologies and Expression Analysis (LTEA) Assay for Bcl-2 (BAD) gene using HepaRG (AID 2283469). The method in brief:
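Differentiated HepaRG cells were exposed in duplicate in 0.5% DMSO for 48 h to eight-point half-log concentrations up to 100 uM. BAD mRNA was measured by Fluidigm TaqMan qRT-PCR, normalized to ACTB, GAPDH and POLR2A, and fitted bidirectionally against DMSO.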

Read-out in assay [17]: Bcl-2 (BAX) gene, BAX (gene 581)
Nature of the assay: LTEA_HepaRG_BAX: Life Technologies and Expression Analysis (LTEA) Assay for Bcl-2 (BAX) gene using HepaRG (AID 2283470). The method in brief:
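Concentration-response endpoint fitted in both directions relative to 0.5% DMSO vehicle. Human HepaRG cultures receive test chemicals for 48 h at up to 100 uM; BAX mRNA is quantified by qRT-PCR against housekeeping genes.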

Read-out in assay [18]: ABC Transporter (ABCC3), ABCC3 (gene 8714)
Nature of the assay: LTEA_HepaRG_ABCC3: Life Technologies and Expression Analysis (LTEA) Assay for ABC Transporter (ABCC3) using HepaRG (AID 2283462). The procedure, abridged: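 HepaRG cells in serum-free induction medium were exposed for 48 h in duplicate to 8-point half-log concentrations topping at 100 uM in 0.5% DMSO. ABCC3 mRNA was measured by qRT-PCR normalized to ACTB, GAPDH and POLR2A, with bidirectional fitting versus DMSO.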

Read-out in assay [19]: Alkaline Phosphatase, Placental (ALPP) gene, ALPP (gene 250)
Nature of the assay: LTEA_HepaRG_ALPP: Life Technologies and Expression Analysis (LTEA) Assay for Alkaline Phosphatase, Placental (ALPP) gene using HepaRG (AID 2283468). The procedure, abridged: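 Differentiated human HepaRG cells were plated and cultured 48 h, then exposed in duplicate for 48 h in serum-free induction medium to eight half-log concentrations from 100 uM in 0.5% DMSO. ALPP mRNA was measured by TaqMan qRT-PCR, normalized to ACTB, GAPDH, POLR2A.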

Where a structure was tested more than once in an assay, its records may differ in their call. Active and inactive are the calls of the source. The calls were made as follows: active = hit-call score of the fitted dose curve at least 0.9, where 1 is the maximum; inactive = score below 0.9.

Chain of Broad substrate specificity ATP-binding cassette transporter ABCG2 (Homo sapiens) (Q9UNQ0 whole entry, looked up): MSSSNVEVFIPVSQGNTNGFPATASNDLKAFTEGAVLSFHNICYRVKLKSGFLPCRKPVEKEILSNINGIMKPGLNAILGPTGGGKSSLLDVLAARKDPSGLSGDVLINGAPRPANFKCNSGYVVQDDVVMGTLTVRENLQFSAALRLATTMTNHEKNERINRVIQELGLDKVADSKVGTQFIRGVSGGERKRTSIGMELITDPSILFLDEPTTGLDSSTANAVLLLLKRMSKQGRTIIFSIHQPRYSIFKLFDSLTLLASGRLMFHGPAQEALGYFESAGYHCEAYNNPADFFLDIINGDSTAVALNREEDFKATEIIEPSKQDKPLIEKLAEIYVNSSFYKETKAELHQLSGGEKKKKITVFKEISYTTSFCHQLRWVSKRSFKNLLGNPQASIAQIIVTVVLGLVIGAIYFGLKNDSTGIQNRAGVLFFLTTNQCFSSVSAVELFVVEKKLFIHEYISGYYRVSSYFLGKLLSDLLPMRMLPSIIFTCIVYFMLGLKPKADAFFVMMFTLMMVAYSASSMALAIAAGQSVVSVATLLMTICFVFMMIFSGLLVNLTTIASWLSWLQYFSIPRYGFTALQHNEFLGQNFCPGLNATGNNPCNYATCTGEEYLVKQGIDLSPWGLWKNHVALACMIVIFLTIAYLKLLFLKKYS

As to `ClC1=C(Cl)C(Cl)(Cl)C(Cl)=C1Cl`, the call in assay [1], in assay [2], in assay [3], in assay [4], in assay [5] and in assay [6] was inactive. In addition, the call in assay [7], in assay [8], in [9], in [10], in [11] and in assay [12] was inactive. For the same compound, the result in assay [13], in [14], in assay [15], in assay [16] and in [17] was inactive.

What is called AC50 is the midpoint of the concentration-response curve, whichever way the signal moves. For the compound `O=[N+]([O-])c1ccc(O)cc1`, the result in assay [2], in assay [3], in [4], in assay [5], in [6] and in [7] was inactive. Also, the call in assay [8], in assay [10], in assay [18], in assay [11], in assay [12] and in assay [13] was inactive. Besides, the result in [14], in assay [15], in assay [16] and in assay [17] was inactive. Besides, the AC50 in assay [4] was 78.2 µM (active).

Regarding `CCCCCCCCCCCCCCCS(=O)(=O)Oc1ccccc1`, the call in assay [2], in [3], in [5], in [6], in assay [7] and in assay [8] was inactive. In addition, the outcome in [10], in assay [18], in assay [11], in [13], in assay [14] and in [15] was inactive. The compound was called inactive in assay [19], in [16] and in assay [17]. In addition, the concentration at half-maximal activity (AC50) in assay [4] was 11.4 µM (active); in [9] it was 13.3 µM (active); in assay [12], 11.2 µM (active).

With `N#C[C@@H]1CC(F)(F)CN1C(=O)CNC1CC2CCC(C1)N2c1ncccn1` (stereo partly specified), the result in assay [1], in assay [2], in assay [3], in assay [5], in assay [6] and in assay [7] was inactive. The outcome in [8], in assay [10], in [18], in [11], in assay [12] and in assay [13] was inactive. Moreover, the call in [14], in assay [15], in [16] and in [17] was inactive. Moreover, the AC50 in assay [4] was 72.1 µM (active).

For `C[C@@H]1C[C@H]2[C@@H]3CCC4=CC(=O)C=C[C@]4(C)[C@@]3(F)[C@@H](O)C[C@]2(C)[C@@]1(O)C(=O)COP(=O)(O)O`, the call in assay [1], in [2], in [3], in [4], in assay [5] and in assay [6] was inactive. For the same compound, the compound was called inactive in assay [7], in assay [8], in assay [9], in [10], in [18] and in assay [11]. Besides, the compound was classed as inactive in [12], in assay [13], in assay [14], in [15], in assay [19] and in [16]. In addition, in assay [17], the compound was called inactive.

In the case of `COC(=O)CCCCC(=O)OC`, the outcome in [2], in [3], in [4], in assay [5], in [6] and in assay [7] was inactive. Besides, the compound was classed as inactive in [8], in assay [9], in assay [10], in assay [18], in [11] and in assay [12]. For the same compound, the result in [13], in [14], in assay [15], in assay [19], in [16] and in assay [17] was inactive.
